Assay results as given in ChEMBL document CHEMBL1157539, “Thousands of chemical starting points for antimalarial lead identification” (Nature, 2010).

The molecules below were run on HepG2 (assay: GSK_TCMDC: Percent inhibition of human HepG2 cell line. Test compounds present at 10uM.).
Type: functional

SMILES	Inhibition [%]
O=C(Nc1cccc(-c2cccc(-c3nc4ccccc4[nH]3)c2)c1)c1cccnc1	12
CCNc1cc(C(=O)N[C@@H](Cc2ccccc2)[C@H](O)CNC2(CC(C)C)CC2)cc(N2CCCCS2(=O)=O)c1.Cl	0
Cc1ccc2nc(C)cc(N/N=C/c3ccc([N+](=O)[O-])cc3)c2c1	10
O=C(O)C1CC(=O)N(c2ccc(Cl)cc2)C1 (stereo not drawn)	51
CCN(CCCN1CCCCC1)c1cc(C)nc(Nc2cc(Cl)ccc2C)n1.O=C(O)C(F)(F)F	36
COc1ccc2ncc(F)c(CCN3CCC(NCc4cc(F)c5c(c4)OCCO5)CC3)c2n1.Cl	15
O=C(Cc1c[nH]cn1)Nc1ccc(-c2cccc(-c3nc4cc(F)ccc4[nH]3)c2)cc1	28
CCC[C@@H]([C@@H](CC1CCCCC1)C(=O)N[C@@H](CCOC(=O)NCC)C(=O)Nc1nccs1)N(O)C=O	0
CC(=O)Nc1ccc(Nc2ncc([N+](=O)[O-])c(Nc3ccccc3C(N)=O)n2)cc1.Cl	42
COc1ccc(-c2ccc(CN(C)C3CCC(NC(=O)c4cc5ccccc5[nH]4)CC3)cc2)cn1 (stereo not drawn)	31
COc1ccc(-c2cc(-c3nc4cc(C(=O)N5CCOCC5)ccc4[nH]3)c(=O)n(C)c2)cc1OC.O=C(O)C(F)(F)F	6
COc1ccc(N2CCN(CCCCNC(=O)c3ccc(NC(=O)c4cc(C(F)(F)F)cc(C(F)(F)F)c4)cc3)CC2)c(OC)c1	30
Cc1ccc(NC(=O)c2ccc(NCCCN(C)Cc3ccccc3)c([N+](=O)[O-])c2)cc1F	12
